Source: PubChem BioAssay (NCATS)
Where “and” joins values, the source holds several entries; their conditions need not be identical. Identical values can stand only once. Inconclusive results are not listed. Calls of active or inactive are those of the source. Calls follow the shape of the dose curve; as a rule, active = well fitted cell-killing curve with a large enough effect; inconclusive = small, poorly fitted or top-dose-only effect, or effect the other way; inactive = flat fitted curve, though single readings scatter.

Tests used:
Assay in all cases: Primary qHTS to identify gynecologic anti-cancer compounds using libraries of approved drugs and bioactive compounds (AID 1345084); also: nearly all actives have a fitted effect of over 55% in size
Details in all cases: Gynecologic cancer cell panel viability, ATPlite luminescence, 48 h; series mostly up to 57.5 µM
OV90 = tested on: OV90
How it was run: (§1)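 Measured: luminescence after ATPlite addition (15 min, RT). Exposure: 48 h, 37 C, 5% CO2.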

PA-1 = tested on: PA-1
How it was run: as §1

SKOV3 = tested on: SKOV3
How it was run: as §1

Tov-21-G = tested on: Tov-21-G
How it was run: as §1

Tov112D = tested on: Tov112D
How it was run: as §1

Measured: Potency
Potency is read from the fitted curve at half-maximal effect.

OCc1ccc(-c2ccc(-c3ccc(CO)s3)o2)s1
inactive: Tov-21-G
active: OV90 3.16 µM | PA-1 0.355 µM | SKOV3 12.6 µM

NC(=O)c1c(OCc2c(F)cc(Br)cc2F)nsc1NC(=O)NCCCCN1CCCC1
inactive: OV90

O=C(O)Cn1nnc(-c2cc(N3CCC(Oc4cc(F)ccc4Br)CC3)no2)n1
inactive: all assays above

CCCCCCCCCC(=O)N[C@@H](Cc1c[nH]c2ccccc12)C(=O)N[C@H](CC(N)=O)C(=O)N[C@@H](CC(=O)O)C(=O)N[C@@H]1C(=O)NCC(=O)N[C@@H](CCCN)C(=O)N[C@@H](CC(=O)O)C(=O)N[C@H](C)C(=O)N[C@@H](CC(=O)O)C(=O)NCC(=O)N[C@H](CO)C(=O)N[C@@H]([C@@H](C)CC(=O)O)C(=O)N[C@@H](CC(=O)c2ccccc2N)C(=O)O[C@@H]1C
inactive: all assays above

C1Cc2[nH]nc(-c3nn[nH]n3)c2C1
inactive: all assays above

O=C1CCC[C@@H]2[C@H]3CCC[N+]4([O-])CCC[C@@H](CN12)[C@@H]34 (some centres not stated)
inactive: all assays above

C[C@]12CC[C@H](O)CC1=CCC1C2CC[C@]2(C)C(n3cnc4ccccc43)=CCC12 (some centres not stated)
inactive: all assays above

CCOc1ccccc1OCCNC(C)Cc1ccc(OC)c(S(N)(=O)=O)c1 (configuration not stated)
inactive: all assays above

Cc1cc(Nc2ncnc3ccc(-c4ccc(CNCCS(C)(=O)=O)o4)cc23)ccc1Oc1ccn2ncnc2c1
inactive: all assays above

COC(=O)Nc1ccc(-c2nc(N3CCOCC3)c3cnn(C4CCN(Cc5cccnc5)CC4)c3n2)cc1
active: OV90 4.47 µM | PA-1 15.8 µM | SKOV3 2 µM | Tov-21-G 2.82 µM

C[C@]1(CO)CN(c2cc(C(=O)Nc3ccc4c(c3)-c3c(c(C(N)=O)nn3-c3ccc(F)cc3)CC4)c(Cl)cn2)C[C@@]1(C)CO
inactive: OV90
active: PA-1 11.2 µM

Cc1c(Cn2c(C)nc3c(C(=O)O)cc(N4CCOCC4)cc32)cccc1C(F)(F)F
inactive: all assays above

Cc1ccc(C(=O)Nc2cccc(C(F)(F)F)c2)cc1-c1ccc2nc(NCCN3CCOCC3)ncc2c1
active: OV90 6.31 µM | PA-1 12.6 µM | SKOV3 15.8 µM | Tov-21-G 14.1 µM

Clc1ccc2ncc(-c3cccc(NC4CNC4)n3)n2c1
inactive: all assays above

Cc1c(CN2CCN(S(C)(=O)=O)CC2)sc2c(N3CCOCC3)nc(-c3cnc(N)nc3)nc12
active: OV90 1.41 µM | PA-1 1.58 µM | SKOV3 0.562 µM | Tov-21-G 2 µM

O=C(c1cncc(Br)c1)N1CCC(N2CCCC2)CC1
inactive: all assays above

COc1ccc(OC)c(-c2nnc3ccc(-c4ccc(OC)c(O[C@@H]5CCOC5)c4)nn23)c1
inactive: OV90

CCCn1c(=O)c2[nH]c(-c3cnn(Cc4cccc(C(F)(F)F)c4)c3)nc2n(CC)c1=O
inactive: all assays above

CC[C@@H]1C(=O)N(C)c2cnc(Nc3ccc(C(=O)NC4CCC(N5CCN(CC6CC6)CC5)CC4)cc3OC)nc2N1C(C)C (some centres not stated)
active: OV90 15.8 µM and 12.6 µM | PA-1 0.251 µM

C=CC(=O)Nc1cccc(Oc2nc(Nc3ccc(N4CCN(C)CC4)cc3OC)ncc2Cl)c1
inactive: OV90 | PA-1
active: SKOV3 15.8 µM

COc1cccc(-c2ccc(NC(=O)C3=C(C(=O)O)CCC3)c(F)c2)c1
inactive: OV90

Cn1c(=O)n(-c2ccc(C(C)(C)C#N)cc2)c2c3cc(-c4cnc5ccccc5c4)ccc3ncc21
active: OV90 1.41 µM

CNC(=O)c1ccc(N2C(=S)N(c3cnc(C#N)c(C(F)(F)F)c3)C(=O)C23CCC3)cc1F
inactive: all assays above

Cc1cn2c(-c3cn[nH]c3)cnc2c(Nc2ccc(C(=O)N3CCNCC3)cc2F)n1
inactive: OV90

CC(C)c1noc(N2CCC(COc3ccc(-c4ccc(S(C)(=O)=O)cc4)nc3)CC2)n1
inactive: all assays above

CN(C)Cc1c(C(=O)NCCOc2ccc(C(=O)NO)cc2)oc2ccccc12
active: OV90 1.58 µM | PA-1 1 µM | SKOV3 7.08 µM | Tov-21-G 7.94 µM | Tov112D 3.16 µM

COc1cc(Nc2ncc(F)c(Nc3ccc4c(n3)N(COP(=O)(O)O)C(=O)C(C)(C)O4)n2)cc(OC)c1OC
active: OV90 12.6 µM | PA-1 11.2 µM | SKOV3 10 µM | Tov-21-G 14.1 µM

COc1ccc(-n2nc(C(N)=O)c3c2C(=O)N(c2ccc(N4CCCCC4=O)cc2)CC3)cc1
inactive: all assays above

CC1(O)CC(c2nc(-c3ccc4ccc(-c5ccccc5)nc4c3)c3c(N)nccn23)C1 (configuration not stated)
inactive: all assays above
